# Of roughly 8,800 targets only a part is listed; those with a hit were picked by preference. About 0.5% of all pairs of compound and target were hits.
# Compound: C1=CC=C(C=C1)[C@H](COC2=CC3=C(C=C2)NC(=O)N3)NC(=O)C4=CC=CN(C4=O)CC5=CC(=C(C=C5)F)F
# Experiment: log2 fold change, soluble protein after heating vs DMSO (PISA); higher = thermal stabilisation; K562 lysate, 10 uM; active = over 0.2 and 3.5 SD of the protein, either way, in both replicates (recomputed)
# Outline: (§1)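 A 30 min treatment with 10 μM compound was applied to crude K562 extract at 1 mg/mL protein in PBS pH 7.4 with 1 mM MgCl2. Heating for 3 min spanned 48°C-58°C, after which aliquots were pooled, adjusted to 0.5% NP-40 at 4°C and spun at 21,000xg for 90 min. TMTpro 16plex LC-MS/MS of the supernatant, with channel sums equalised, gave values recorded as log-two fold change in thermal stability against solvent controls, from duplicates.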
# Sequence of UniProt P46020 (P46020 whole entry, looked up): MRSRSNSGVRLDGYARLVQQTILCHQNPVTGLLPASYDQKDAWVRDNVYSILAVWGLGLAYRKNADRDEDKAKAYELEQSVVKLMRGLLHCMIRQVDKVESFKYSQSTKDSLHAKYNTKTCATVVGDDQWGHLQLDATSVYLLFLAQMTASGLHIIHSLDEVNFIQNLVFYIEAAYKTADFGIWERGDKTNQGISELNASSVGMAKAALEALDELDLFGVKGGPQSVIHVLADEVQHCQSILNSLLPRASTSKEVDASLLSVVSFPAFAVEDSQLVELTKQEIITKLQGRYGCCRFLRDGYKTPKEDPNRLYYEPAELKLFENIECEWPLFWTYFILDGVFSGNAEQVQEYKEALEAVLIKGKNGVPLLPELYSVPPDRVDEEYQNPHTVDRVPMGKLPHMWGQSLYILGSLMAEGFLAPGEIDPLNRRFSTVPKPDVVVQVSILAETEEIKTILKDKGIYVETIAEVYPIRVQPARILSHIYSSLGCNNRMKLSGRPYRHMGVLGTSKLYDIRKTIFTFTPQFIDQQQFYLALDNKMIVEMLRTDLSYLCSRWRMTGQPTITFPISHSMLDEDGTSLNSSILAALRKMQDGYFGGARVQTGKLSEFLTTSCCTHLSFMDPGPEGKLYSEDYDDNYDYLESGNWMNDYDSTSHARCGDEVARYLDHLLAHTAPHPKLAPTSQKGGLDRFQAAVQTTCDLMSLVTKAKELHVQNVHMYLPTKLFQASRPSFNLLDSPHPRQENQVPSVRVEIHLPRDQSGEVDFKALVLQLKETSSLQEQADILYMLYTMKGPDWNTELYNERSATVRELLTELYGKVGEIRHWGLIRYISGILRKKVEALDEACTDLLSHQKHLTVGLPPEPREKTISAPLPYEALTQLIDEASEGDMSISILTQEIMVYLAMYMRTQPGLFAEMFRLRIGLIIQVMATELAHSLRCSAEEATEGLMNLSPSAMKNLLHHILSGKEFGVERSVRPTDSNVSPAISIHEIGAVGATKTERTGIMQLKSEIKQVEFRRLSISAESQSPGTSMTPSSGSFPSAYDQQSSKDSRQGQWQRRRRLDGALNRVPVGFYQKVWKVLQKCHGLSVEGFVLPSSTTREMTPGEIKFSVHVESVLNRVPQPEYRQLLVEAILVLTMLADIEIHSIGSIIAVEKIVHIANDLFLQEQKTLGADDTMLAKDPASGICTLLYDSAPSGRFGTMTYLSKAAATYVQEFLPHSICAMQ
# Sequence of UniProt Q93100 (Q93100 whole entry, looked up): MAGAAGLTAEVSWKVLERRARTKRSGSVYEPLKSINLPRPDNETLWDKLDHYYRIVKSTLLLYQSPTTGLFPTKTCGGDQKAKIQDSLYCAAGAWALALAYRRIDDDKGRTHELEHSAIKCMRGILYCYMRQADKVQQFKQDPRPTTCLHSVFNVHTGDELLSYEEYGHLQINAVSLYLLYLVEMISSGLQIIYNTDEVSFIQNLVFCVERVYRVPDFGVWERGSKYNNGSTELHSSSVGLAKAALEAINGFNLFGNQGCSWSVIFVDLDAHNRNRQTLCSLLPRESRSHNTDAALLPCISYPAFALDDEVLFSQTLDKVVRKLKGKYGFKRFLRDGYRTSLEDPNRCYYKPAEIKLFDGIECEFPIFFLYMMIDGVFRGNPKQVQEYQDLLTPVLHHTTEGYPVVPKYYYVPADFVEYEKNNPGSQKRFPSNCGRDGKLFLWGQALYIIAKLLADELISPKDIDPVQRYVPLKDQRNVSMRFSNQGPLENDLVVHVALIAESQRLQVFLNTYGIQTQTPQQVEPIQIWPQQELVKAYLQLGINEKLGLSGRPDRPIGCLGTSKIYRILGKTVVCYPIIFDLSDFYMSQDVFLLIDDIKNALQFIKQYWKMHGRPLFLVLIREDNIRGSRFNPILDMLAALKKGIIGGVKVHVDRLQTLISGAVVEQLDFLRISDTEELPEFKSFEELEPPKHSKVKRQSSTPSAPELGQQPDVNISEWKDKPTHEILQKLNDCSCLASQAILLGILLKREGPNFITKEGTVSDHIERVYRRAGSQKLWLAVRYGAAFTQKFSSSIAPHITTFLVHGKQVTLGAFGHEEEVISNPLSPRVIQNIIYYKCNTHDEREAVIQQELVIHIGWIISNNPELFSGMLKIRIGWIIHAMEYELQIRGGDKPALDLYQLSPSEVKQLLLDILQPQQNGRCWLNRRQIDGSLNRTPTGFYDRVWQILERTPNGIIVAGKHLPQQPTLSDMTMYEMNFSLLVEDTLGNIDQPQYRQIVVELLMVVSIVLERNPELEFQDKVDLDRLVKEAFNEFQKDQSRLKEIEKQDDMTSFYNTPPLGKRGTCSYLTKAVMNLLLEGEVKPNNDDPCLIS
# Sequence of UniProt Q9BUL8 (Q9BUL8 whole entry, looked up): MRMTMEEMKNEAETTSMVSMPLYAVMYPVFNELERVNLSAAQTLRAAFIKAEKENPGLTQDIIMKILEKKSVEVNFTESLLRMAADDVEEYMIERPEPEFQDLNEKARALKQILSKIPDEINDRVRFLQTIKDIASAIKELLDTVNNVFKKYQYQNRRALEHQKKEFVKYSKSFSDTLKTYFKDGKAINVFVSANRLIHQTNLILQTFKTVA
# Sequence of UniProt Q9P215 (Q9P215 whole entry, looked up): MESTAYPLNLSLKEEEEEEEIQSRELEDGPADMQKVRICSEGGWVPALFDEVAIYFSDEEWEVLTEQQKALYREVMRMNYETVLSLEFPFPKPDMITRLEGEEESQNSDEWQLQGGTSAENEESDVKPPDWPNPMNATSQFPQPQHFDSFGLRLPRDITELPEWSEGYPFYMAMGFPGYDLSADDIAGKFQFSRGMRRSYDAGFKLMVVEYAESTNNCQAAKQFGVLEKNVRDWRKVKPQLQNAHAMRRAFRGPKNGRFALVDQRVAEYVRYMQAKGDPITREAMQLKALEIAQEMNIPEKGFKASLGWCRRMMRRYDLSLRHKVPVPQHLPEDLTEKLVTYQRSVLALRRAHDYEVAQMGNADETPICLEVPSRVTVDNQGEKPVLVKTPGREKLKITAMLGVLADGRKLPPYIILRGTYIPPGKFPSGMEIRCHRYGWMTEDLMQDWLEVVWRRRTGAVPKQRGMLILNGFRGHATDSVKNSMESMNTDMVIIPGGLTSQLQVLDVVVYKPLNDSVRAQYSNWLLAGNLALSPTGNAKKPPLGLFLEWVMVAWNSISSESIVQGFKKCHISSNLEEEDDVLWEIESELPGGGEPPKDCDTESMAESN
# Sequence of UniProt O15031 (O15031 whole entry, looked up): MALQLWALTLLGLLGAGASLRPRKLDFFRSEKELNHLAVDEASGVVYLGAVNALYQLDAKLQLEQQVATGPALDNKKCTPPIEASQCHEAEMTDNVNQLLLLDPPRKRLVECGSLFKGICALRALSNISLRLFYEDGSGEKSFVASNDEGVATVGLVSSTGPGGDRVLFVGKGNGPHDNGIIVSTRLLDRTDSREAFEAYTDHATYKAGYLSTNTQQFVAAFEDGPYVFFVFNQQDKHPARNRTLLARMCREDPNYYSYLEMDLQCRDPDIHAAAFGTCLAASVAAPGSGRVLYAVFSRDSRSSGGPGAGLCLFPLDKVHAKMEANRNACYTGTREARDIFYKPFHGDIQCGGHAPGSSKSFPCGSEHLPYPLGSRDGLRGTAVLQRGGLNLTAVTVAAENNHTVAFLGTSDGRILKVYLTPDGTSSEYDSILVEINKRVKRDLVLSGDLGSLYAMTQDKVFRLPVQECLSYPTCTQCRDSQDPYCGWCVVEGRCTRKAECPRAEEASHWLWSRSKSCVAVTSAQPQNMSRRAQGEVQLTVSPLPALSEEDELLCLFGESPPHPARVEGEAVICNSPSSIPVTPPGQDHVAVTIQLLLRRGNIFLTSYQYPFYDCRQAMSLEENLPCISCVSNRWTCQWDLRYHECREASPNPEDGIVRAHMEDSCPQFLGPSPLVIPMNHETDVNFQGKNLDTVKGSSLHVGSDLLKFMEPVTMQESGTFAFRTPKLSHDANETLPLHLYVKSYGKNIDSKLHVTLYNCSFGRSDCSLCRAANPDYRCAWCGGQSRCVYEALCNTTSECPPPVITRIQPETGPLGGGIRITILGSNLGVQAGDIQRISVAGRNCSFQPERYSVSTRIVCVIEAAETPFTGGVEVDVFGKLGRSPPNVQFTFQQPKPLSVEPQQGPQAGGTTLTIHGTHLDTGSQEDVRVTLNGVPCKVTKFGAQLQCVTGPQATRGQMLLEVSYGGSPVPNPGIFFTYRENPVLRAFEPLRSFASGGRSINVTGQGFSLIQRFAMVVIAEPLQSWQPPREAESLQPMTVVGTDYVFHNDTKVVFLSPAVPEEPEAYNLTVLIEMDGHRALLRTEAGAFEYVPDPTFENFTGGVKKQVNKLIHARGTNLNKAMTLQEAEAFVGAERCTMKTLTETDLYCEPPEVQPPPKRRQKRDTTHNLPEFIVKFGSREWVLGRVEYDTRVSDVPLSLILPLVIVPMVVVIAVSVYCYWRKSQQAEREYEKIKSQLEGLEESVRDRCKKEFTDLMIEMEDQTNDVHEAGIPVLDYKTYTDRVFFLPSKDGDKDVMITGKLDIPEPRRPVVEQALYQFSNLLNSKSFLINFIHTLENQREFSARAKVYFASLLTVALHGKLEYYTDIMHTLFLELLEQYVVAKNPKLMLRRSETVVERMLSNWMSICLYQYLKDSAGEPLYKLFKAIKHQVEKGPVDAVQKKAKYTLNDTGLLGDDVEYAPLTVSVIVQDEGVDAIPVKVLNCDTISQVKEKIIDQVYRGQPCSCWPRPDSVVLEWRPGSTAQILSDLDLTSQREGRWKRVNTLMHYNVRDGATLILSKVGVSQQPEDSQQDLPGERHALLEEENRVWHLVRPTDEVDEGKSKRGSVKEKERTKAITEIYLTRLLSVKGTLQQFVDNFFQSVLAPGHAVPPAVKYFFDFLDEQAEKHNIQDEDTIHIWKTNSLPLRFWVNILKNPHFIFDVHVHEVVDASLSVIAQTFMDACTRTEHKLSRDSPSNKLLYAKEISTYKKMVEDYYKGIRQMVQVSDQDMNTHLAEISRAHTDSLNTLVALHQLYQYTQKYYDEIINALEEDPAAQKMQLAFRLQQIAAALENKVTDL
# Sequence of UniProt Q96I23 (Q96I23 whole entry, looked up): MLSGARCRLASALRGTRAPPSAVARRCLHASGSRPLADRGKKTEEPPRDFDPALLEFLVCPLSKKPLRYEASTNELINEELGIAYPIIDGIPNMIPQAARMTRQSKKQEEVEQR
row,Target,log2 fold change
1,PIP4K2B (UniProt P78356),-0.063 (inactive)
2,PRKAR2A (UniProt P13861),0.009 (inactive)
3,PCIF1 (UniProt Q9H4Z3),-0.015 (inactive)
4,PRMT5 (UniProt O14744),-0.01 (inactive)
5,PIK3R1 (UniProt P27986),-0.014 (inactive)
6,PFKFB4 (UniProt Q16877),-0.066 (inactive)
7,POLD3 (UniProt Q15054),-0.004 (inactive)
8,PI4KB (UniProt Q9UBF8),0.022 (inactive)
9,PHKA1 (UniProt P46020),0.033 (inactive)
10,PDCD10 (UniProt Q9BUL8),-0.005 (inactive)
11,PPFIA2 (UniProt O75334),0.022 (inactive)
12,PLK1 (UniProt P53350),0.033 (inactive)
13,PFKP (UniProt Q01813),-0.005 (inactive)
14,PDS5A (UniProt Q29RF7),-0.049 (inactive)
15,PLXNB2 (UniProt O15031),-0.034 (inactive)
16,PPIC (UniProt P45877),0.209 (inactive)
17,PYURF (UniProt Q96I23),0.03 (inactive)
18,PIK3CD (UniProt O00329),-0.053 (inactive)
19,PI4K2A (UniProt Q9BTU6),0.028 (inactive)
20,QKI (UniProt Q96PU8),-0.071 (inactive)

row,Target,log2 fold change
1,PFDN2 (UniProt Q9UHV9),0.044 (inactive)
2,PRKAB2 (UniProt O43741),0.1 (inactive)
3,PKP3 isoform 2 (UniProt Q9Y446),-0.049 (inactive)
4,PES1 (UniProt O00541),0.027 (inactive)
5,PRIM2 (UniProt P49643),0.004 (inactive)
6,PRKCB isoform 2 (UniProt P05771),-0.007 (inactive)
7,PPP2R5C isoform 2 (UniProt Q13362),-0.016 (inactive)
8,PPP4R2 (UniProt Q9NY27),0.019 (inactive)
9,POGK (UniProt Q9P215),-0.142 (inactive)
10,PIK3C3 (UniProt Q8NEB9),-0.041 (inactive)
11,PI4K2B (UniProt Q8TCG2),-0.033 (inactive)
12,PPP2R3C (UniProt Q969Q6),-0.044 (inactive)
13,PDE4DIP isoform 4 (UniProt Q5VU43),-0.102 (inactive)
14,PIR (UniProt O00625),-0.013 (inactive)
15,PRKD2 isoform 3 (UniProt Q9BZL6),0.001 (inactive)
16,PPME1 isoform 4 (UniProt Q9Y570),-0.004 (inactive)
17,PHKB isoform 3 (UniProt Q93100),0.015 (inactive)
18,PUS3 (UniProt Q9BZE2),-0.006 (inactive)
19,PRC1 (UniProt O43663),0.089 (inactive)

# Compound: CC1=C(SC2=C1C(=N[C@H](C3=NN=C(N32)C)CC(=O)N)C4=CC=C(C=C4)Cl)C
# Experiment: as above
# Outline: as §1
row,Target,log2 fold change
1,PIP4K2B (UniProt P78356),-0.078 (inactive)
2,PRKAR2A (UniProt P13861),0.012 (inactive)
3,PCIF1 (UniProt Q9H4Z3),-0.013 (inactive)
4,PRMT5 (UniProt O14744),0.031 (inactive)
5,PIK3R1 (UniProt P27986),-0.065 (inactive)
6,PFKFB4 (UniProt Q16877),0.023 (inactive)
7,POLD3 (UniProt Q15054),0.002 (inactive)
8,PI4KB (UniProt Q9UBF8),-0.006 (inactive)
9,PHKA1 (UniProt P46020),0.02 (inactive)
10,PDCD10 (UniProt Q9BUL8),0.02 (inactive)
11,PPFIA2 (UniProt O75334),0.041 (inactive)
12,PLK1 (UniProt P53350),0.042 (inactive)
13,PFKP (UniProt Q01813),0.02 (inactive)
14,PDS5A (UniProt Q29RF7),-0.031 (inactive)
15,PLXNB2 (UniProt O15031),0.037 (inactive)
16,PPIC (UniProt P45877),-0.242 (inactive)
17,PYURF (UniProt Q96I23),0.048 (inactive)
18,PIK3CD (UniProt O00329),0.075 (inactive)
19,PI4K2A (UniProt Q9BTU6),0.056 (inactive)
20,QKI (UniProt Q96PU8),-0.001 (inactive)

row,Target,log2 fold change
1,PFDN2 (UniProt Q9UHV9),-0.055 (inactive)
2,PRKAB2 (UniProt O43741),-0.012 (inactive)
3,PKP3 isoform 2 (UniProt Q9Y446),0.014 (inactive)
4,PES1 (UniProt O00541),0.016 (inactive)
5,PRIM2 (UniProt P49643),0.026 (inactive)
6,PRKCB isoform 2 (UniProt P05771),-0.022 (inactive)
7,PPP2R5C isoform 2 (UniProt Q13362),0.224 (inactive)
8,PPP4R2 (UniProt Q9NY27),0.025 (inactive)
9,POGK (UniProt Q9P215),0.13 (inactive)
10,PIK3C3 (UniProt Q8NEB9),-0.032 (inactive)
11,PI4K2B (UniProt Q8TCG2),0.048 (inactive)
12,PPP2R3C (UniProt Q969Q6),0.006 (inactive)
13,PDE4DIP isoform 4 (UniProt Q5VU43),0.154 (inactive)
14,PIR (UniProt O00625),0.017 (inactive)
15,PRKD2 isoform 3 (UniProt Q9BZL6),-0.031 (inactive)
16,PPME1 isoform 4 (UniProt Q9Y570),0.013 (inactive)
17,PHKB isoform 3 (UniProt Q93100),0.011 (inactive)
18,PUS3 (UniProt Q9BZE2),-0.089 (inactive)
19,PRC1 (UniProt O43663),0.037 (inactive)

# Reference: the supplement of paper PMC10849652
